FBA Mtb inh = inhibits M. tuberculosis FBA enzyme; inhibition, % at 1 µM; AID 588726; purified M. tuberculosis FBA, fluorescence read-out; 360,000 compounds, 2.3% hits; in the data active = inhibition above about 27%;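 note: 0% = vehicle and 100% = reference inhibitor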
Target sequence (P9WQA3 whole entry, looked up): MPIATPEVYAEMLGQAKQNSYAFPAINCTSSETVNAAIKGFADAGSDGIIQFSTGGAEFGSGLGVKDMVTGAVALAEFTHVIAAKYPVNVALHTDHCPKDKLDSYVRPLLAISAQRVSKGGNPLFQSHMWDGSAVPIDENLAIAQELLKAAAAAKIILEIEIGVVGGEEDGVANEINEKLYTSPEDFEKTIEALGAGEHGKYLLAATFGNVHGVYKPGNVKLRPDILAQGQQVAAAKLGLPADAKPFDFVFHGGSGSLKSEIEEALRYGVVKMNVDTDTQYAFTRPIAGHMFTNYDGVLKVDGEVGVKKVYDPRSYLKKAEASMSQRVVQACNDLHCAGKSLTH
GDH-TPI counter-1 = counter-screen for M. tuberculosis FBA inhibitors: GDH-TPI coupled enzymes. GDH-TPI coupled enzyme counterscreen, NADH absorbance. inhibition, % at 4.8 µM. 360,000 compounds, 1.2% hits; in the data active = inhibition above about 30%;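 note: 0% = DMSO wells and 100% = wells lacking the enzyme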
BoNT F protease = inhibitors of Botulinum neurotoxin F light chain protease; Multiplex microsphere protease cleavage assay, flow cytometry; inhibition, % at 10 µM; 360,000 compounds, 0.22% hits; in the data active = inhibition above about 35%, passing the limit was not always enough; inconclusive = no clear call, values can overlap the other calls; note: plate controls were buffer without enzyme for full effect and enzyme alone for no effect
Autofluor counter = flagged as autofluorescent in microsphere protease counterscreen | compound autofluorescence counterscreen, microsphere flow cytometry; stronger effect = higher value | fluorescence intensity (concentration not given with the values) | 360,000 compounds, 3.1% hits | AID 624483; in the data active = fluorescence intensity above about 16000; inconclusive = no clear call, values can overlap the other calls
Anthrax LF prot = inhibitors of Bacillus anthracis lethal factor protease; 360,000 compounds, 0.12% hits; inhibition, % at 10 µM; AID 588501; multiplex microsphere protease cleavage assay, LF; note: plate controls were buffer without enzyme for full effect and enzyme alone for no effect
BoNT A protease = blocks Botulinum neurotoxin A light chain protease; multiplex microsphere protease substrate cleavage, flow cytometry; inhibition, % at 10 µM; 360,000 compounds, 0.17% hits; AID 588499; note: plate controls were buffer without enzyme for full effect and enzyme alone for no effect
Mtb FBA inh conf = confirmation of M. tuberculosis fructose-bisphosphate aldolase inhibitors | inhibition, % at 1 µM | shares compounds with FBA Mtb inh | purified M. tuberculosis FBA, fluorescence read-out | 5,600 compounds, 78% hits | AID 651616; in the data active = inhibition above about 27%;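 note: 0% = vehicle wells and 100% = reference inhibitor wells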
GDH-TPI counter-2 = GDH-TPI inhibition counter-screen for FBA inhibitors | shares compounds with FBA Mtb inh | GDH-TPI coupled enzyme counterscreen, fluorescence | inhibition, % at 1 µM | 5,600 compounds, 81% hits; in the data active = inhibition above about 10%
An asterisk follows results filed as active; ? = inconclusive; . = not tested or not shown; + = active, no number. Compounds with a hit are over-represented: about 6.7% of the library has one in this group of screens. Cut-off read from the data, not from the text of the source, unless noted: active = inhibition above about 30%; inconclusive = no clear call, values can overlap the other calls; inactive = below that.

SMILES | FBA Mtb inh | GDH-TPI counter-1 | BoNT F protease | Autofluor counter | Anthrax LF prot | BoNT A protease | Mtb FBA inh conf | GDH-TPI counter-2
CC1=CC2=NC(=O)CC(C)(C(=O)N(CC(=O)NC3CCCC3)c3ccccc3F)N2C=C1 (stereo unspecified) | 46.7* | -8.3 | 23.2 | 3609 | 3.1 | 1.7 | 44.7* | 37.0*
OC(c1cccc(Cl)c1)c1ncc(-c2cccc3ccccc23)[nH]1 (stereo unspecified) | 36.6* | 7.1 | -13.3 | 2757 | -5.9 | 0.1 | 145.9* | 103.3*
O=C1c2ccccc2NC(c2cccc(F)c2)N1Cc1ccco1 (stereo unspecified) | 59.6* | 9.4 | -3.8 | 4172 | -0.4 | -1.3 | 74.3* | 59.0*
O=c1c(-c2ccccc2)c(O)c2c(n1-c1ccccc1)CCCC2 | 3.5 | -3.7 | -0.2 | 2634 | -1.3 | -0.3 | . | .
COC(=O)c1ccc(C(=O)OC)c(NC(=O)CCC(=O)O)c1 | 28.2* | 17.5 | -2.4 | 13260 | 2.9 | 0.5 | 32.5* | 22.9*
Clc1ccccc1OCCCCN1CCCCC1 | -0.4 | 5.9 | -22.3 | 3645 | -2.4 | -0.7 | . | .
CC1=CC=CC2=NC(=O)CC(C)(C(=O)N(CC(=O)NC3CCCC3)c3ccc(F)cc3)N12 (stereo unspecified) | 95.2* | 8.1 | -1.3 | 4038 | 4.6 | 1.7 | + | +
COC(=O)c1cc2ccc(OC)cc2c2cc(OC)c(OC)cc12 | 62.4* | 25.4 | -0.3 | 3518 | -3.4 | 0.1 | -5.1 | -5.6
c1ccc(-c2ccc(-c3n(-c4ccccn4)c4ccccc4[n+]3-c3ccccn3)cc2)cc1 | 45.8* | 2.2 | -16.4 | 4595 | -7.6 | -0.5 | 189.1* | 171.6*
O=C(O)c1ccccc1NC(c1ccccc1)c1ccc2cccnc2c1O (stereo unspecified) | 37.9* | 13.3 | 0.4 | 2930 | -3.2 | 0.0 | + | +
O=C(O)CCS(=O)(=O)c1nc(-c2cccs2)cc(C(F)(F)F)n1 | 38.0* | 31.2* | 4.5 | 7332 | -0.3 | 1.3 | 196.5* | 128.3*
COc1cccc2c(=O)c(C(=O)NCCc3ccccc3)c[nH]c12 | 48.5* | 10.0 | 17.3 | 4094 | 7.6 | -0.5 | 63.4* | 45.1*
O=C(N/N=C/c1c(O)n(CCc2ccccc2)c(=O)[nH]c1=O)c1ccncc1 | 1.8 | 27.6 | -3.1 | 2516 | 0.9 | -0.2 | . | .
Cc1ccc(-c2ccc(/C=N/NC(=O)Cc3nnc(N)s3)o2)cc1Cl | 1.8 | 29.1 | -7.1 | 5360 | -10.3 | -0.2 | . | .
CCC(=O)Nc1ccc(Cl)c(-c2nc3ncccc3o2)c1 | 11.1 | 11.7 | ? | 4451 | -6.4 | -3.7 | . | .
Cc1cc(=O)oc2cc3c(cc12)OCCO3 | 61.7* | 8.2 | 1.1 | 5050 | 2.7 | -1.6 | 195.5* | 161.9*
CCOc1ccccc1NC(=O)CSc1nnc2ccc(-c3ccncc3)nn12 | -2.0 | 3.8 | 0.8 | 3610 | -8.6 | 0.4 | . | .
CCCNc1nc2c(c(=O)[nH]c(=O)n2C)n1Cc1cccc(Br)c1 | -1.5 | 14.7 | -0.5 | 3769 | -0.6 | 0.0 | . | .
COc1ccc(-c2c(C)nc3c(-c4ccccn4)cnn3c2N)cc1 | 27.3* | 23.5 | -24.9 | 3005 | -6.4 | -1.7 | 67.6* | 66.9*
Cc1[nH]c2ccc(C(=O)N3CCN(c4ccc(F)cc4)CC3)cc2c1C | 30.3* | 9.5 | 2.0 | 4506 | -1.6 | -0.7 | 158.2* | 119.8*
O=C(N/C(=C\c1cccc([N+](=O)[O-])c1)C(=O)N1CCOCC1)c1ccco1 | 64.9* | 20.1 | 4.8 | 5121 | 4.5 | 2.2 | 176.1* | 142.2*
COC(=O)c1[nH]c2cc(OC)c(OC)cc2c1NC(=O)CN1C[C@H]2C[C@@H](C1)c1cccc(=O)n1C2 | 36.9* | 11.1 | -0.7 | 5051 | -7.5 | -0.2 | 69.4* | 53.8*
COc1ccc2c(c1)CCc1cnc(N)nc1-2 | 106.3* | 30.5 | -6.8 | 4845 | 2.6 | -0.4 | -3.4 | -2.4
COc1ccc2oc(C(=O)OCC(=O)N3CCCC(C)C3)c(C)c2c1 (stereo unspecified) | 62.7* | 5.6 | 5.9 | 4605 | -0.6 | 0.8 | 61.2* | 55.0*
CC(=O)Nc1ccc(-c2cn3cc(C)ccc3n2)cc1 | 74.3* | 14.6 | 13.6 | 7540 | -4.0 | 2.4 | + | 145.2*
SMILES | FBA Mtb inh | GDH-TPI counter-1 | BoNT F protease | Autofluor counter | Anthrax LF prot | BoNT A protease | Mtb FBA inh conf | GDH-TPI counter-2
COc1cccc(C2CN(c3ccc(F)cc3F)N=C2c2cccs2)c1OC (stereo unspecified) | 85.6* | 4.6 | -3.5 | 8244 | -1.5 | 2.5 | 168.5* | 120.5*
NC1=NC(c2cn[nH]c2-c2cccc(F)c2)n2c(nc3ccccc32)N1 (stereo unspecified) | 2.1 | 1.2 | -0.5 | 3828 | -3.8 | -0.2 | . | .
CCCOc1ccccc1-c1nc2c([nH]1)c(=O)[nH]c(=O)n2C | 58.8* | 28.2 | -5.8 | 2923 | -0.5 | 0.1 | 66.1* | 44.1*
O=C(Cn1cc(C(F)(F)F)cc(Cl)c1=O)Nc1ccc(N2CCOCC2)cc1 | 0.3 | 7.9 | -4.4 | 4548 | -4.7 | 0.0 | . | .
CC1CCCCN1C(=O)Nc1ccccc1Cl (stereo unspecified) | -3.8 | 1.6 | -3.2 | 2473 | 1.0 | -0.6 | . | .
CCN(CC)c1ccc(-c2c(C#N)c(N)nc(OC)c2C#N)cc1 | 55.3* | 17.9 | 2.4 | 4464 | -3.6 | 0.3 | 34.2* | 24.7*
COc1ccc(Cc2nc3ccc(C(=O)NCCc4ncccc4C)cc3o2)cc1OC | -0.6 | 9.7 | 0.3 | 3899 | 1.9 | -0.3 | . | .
Cc1ccc(N2C(=O)CC(N3CCN(C4CCc5ccccc5C4)CC3)C2=O)cc1 (stereo unspecified) | 1.9 | 4.3 | -12.3 | 3170 | 2.5 | 0.1 | . | .
Cc1cccc(N(CC(=O)Nc2ccccc2F)S(C)(=O)=O)c1 | -1.9 | -0.3 | . | . | . | . | . | .
CN1CCN(CC(=O)N(Cc2c(C#N)c3ccccc3n2C)c2ccccc2)CC1 | 11.4 | -7.2 | -11.1 | 3733 | -1.8 | -0.3 | . | .
CN(C(=O)CCS(=O)(=O)c1cc2c(cc1Cl)NC(=O)CO2)C1CCCCC1 | 0.0 | -3.4 | 5.2 | 5739 | -3.9 | 0.2 | . | .
COc1ccc2oc(=Nc3cc(F)ccc3F)c(C(N)=O)cc2c1 | 20.9 | 5.0 | -3.3 | 3197 | -1.9 | 1.2 | . | .
COc1ccc(NC(=O)c2ccccc2C)cc1 | 0.6 | -0.8 | ? | 3987 | -0.9 | 3.6 | . | .
COc1ccc(CNC(=O)C/C(C)=N/NC(=O)Cc2ccc(OC)cc2)cc1 | -2.5 | -5.3 | -6.8 | 2536 | -2.0 | -0.1 | . | .
O=C1c2ccccc2-c2nnc(-c3ccc(F)cc3)cc21 | 2.0 | -2.9 | -4.7 | 4667 | -6.2 | -2.0 | . | .
CC(=O)c1cccc(N(CC(=O)N2CCCC2)S(C)(=O)=O)c1 | 4.0 | 1.6 | 6.7 | 7490 | -4.2 | 0.4 | . | .
CC(=O)/C(=N/Nc1cccc(Cl)c1)Sc1nnc(C(O)c2ccccc2)n1-c1ccccc1 (stereo unspecified) | -0.9 | -2.5 | 4.2 | 2056 | -0.5 | 0.0 | . | .
CC(C)(C(=O)c1ccccc1)/[N+]([O-])=C/c1ccc(F)cc1 | -0.2 | -2.0 | 4.5 | 9958 | -3.9 | -0.7 | . | .
COc1ccc(-c2nc3ccc(C(=O)NCC(OC)OC)cc3nc2-c2ccc(OC)c(OC)c2)cc1OC | 0.0 | -2.0 | -1.5 | 3509 | 4.9 | 2.0 | . | .

Screening results as filed in PubChem BioAssay.
